Reference: PubChem BioAssay AID602127 (Broad Institute, 2011)
Results with a measured potency or affinity are listed apart.

The molecules below were run against Cyclin-dependent kinase 2 (Homo sapiens) (UniProt P24941) (assay: inhibition of human CDK2/cyclin A – biochemical, cherry-picked samples, selectivity assay for Dyrk1A inhibitor project, dose response (AID 602127)). Details: ADP-Glo luminescence, 60 min; series mostly up to 10 µM; activity change, negative = inhibition: at the top concentration;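 active = every repeat test judged active, meaning a falling signal with potency within twice the top valid dose; inconclusive = repeat tests disagree on the call; inactive = every repeat test inactive, including signal moving upward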.

Activity change, negative = inhibition, inactive:
Cc1csc(CN(C)c2ncnc3ccc(-c4ccc5c(c4)OCO5)cc23)n1 2.04%
CN(Cc1nccs1)c1ncnc2ccc(-c3ccc4c(c3)OCO4)cc12 -3%
O=C(NCc1ccco1)c1sc2ccccc2c1Cl 2.35%
CN(C)S(=O)(=O)c1ccc(NC(=O)c2cc3ccccc3o2)cc1 3.94%
c1nc(NCC2CCCOC2)c2cc(-c3ccc4c(c3)OCO4)ccc2n1 (configuration not stated) -7.3%
O=C(Nc1nc(-c2ccc3c(c2)OCCO3)cs1)c1ccco1 1.2%
Cc1ccsc1CNc1ncnc2ccc(-c3ccc4c(c3)OCO4)cc12 -11.8%
CC(=O)Nc1ccc(SCc2ncc(-c3ccccc3)o2)cc1 -20.5%
COc1cccc(Nc2nc(-c3ccc(O)cc3)cs2)c1 -12.6%
Clc1ccccc1-c1ccc2ncnc(NCc3ccc4c(c3)OCO4)c2c1 -0.839%
COc1cccc(NC(=O)Nc2ccc3c(c2)N(C)C(=O)CS3)c1 -5.88%
COc1ccc(C(=O)c2sc(Nc3ccccc3F)nc2N)cc1 10%
